# ChEMBL document CHEMBL4513216, “Probing the Open Global Health Chemical Diversity Library for Multistage-Active Starting Points for Next-Generation Antimalarials” (ACS Infect Dis, 2020)
# In all, about 69,000 compounds went through this assay and about 8,600 (12%) showed an effect of 50% or more. For the sample, strong results were picked, then their nearest neighbours and some compounds at random.
# System: Plasmodium berghei
# Test: Screen against P. berghei liver stage (PbLuc), transformed with Luciferase, at 10uM
# Assay type: functional, HepG2
# Conditions: tested at 10 uM
row,SMILES,INHIBITION
1,CC(C)CN(Cc1ccc(-n2cncn2)cc1)Cc1ccccn1,34.9%
2,CC(C)(C)OC(=O)N(CCNS(=O)(=O)N1CCOCC1)C1CC1,-28%
3,COCc1noc(CN2CC(Cc3ccccc3)CC2=O)n1 (stereo not given),-23.3%
4,CCN1CCC(CC(=O)N2CCn3cccc3C2c2cccnc2)CC1 (stereo not given),18.9%
5,CC(=O)N1CCC(C)(c2cc[nH]n2)CC1,35%
6,CCc1nc(C(=O)N2CCCCC2)nn1-c1ccccc1Cl,12.7%
7,O=C(O)CNc1cc(-c2cc(C3CC3)ncn2)c2cc[nH]c2n1,19.5%
8,CC1CN(C(=O)CN(Cc2ccccc2Cl)C2CCCC2)CCO1 (stereo not given),-0.219%
9,CNC(=O)c1sc2ncccc2c1C1CCN(C(=O)CCOC)C1 (stereo not given),-7.525%
10,O=C(c1ccncc1)N1CCc2c(COCC3CC3)cncc2C1,-1.55%
11,Cc1cnc(NC(=O)c2csc(NC3CCCC3)n2)s1,89.6%
12,Cc1cccc(CN2CCCC3(CCN(CC4CCCO4)CC3)C2)n1 (stereo not given),53%
13,O=C(N1CCOCC1)[C@@]12CCO[C@@H]1CCN(CC1CCCC1)C2,53.4%
14,Cc1ccnc(NC(=O)CCNC(=O)c2ccccc2Cl)c1,30.2%
15,CC1CCc2nn(CCNC(=O)Cc3cccs3)c(=O)cc2C1 (stereo not given),-45.7%
16,Cc1ccc2c(c1)CN(C(=O)C1CCCCC1)C(CN(C)C)CO2 (stereo not given),60.3%
17,CCN(CC)c1ncc(Cl)c(C(=O)NC2CCC(O)CC2)n1 (stereo not given),60.1%
18,CN(C)C(=O)N1CCOCC2(CCN(c3ccccn3)C2)C1 (stereo not given),-3.1%
19,c1cc(CCN2CCN(c3ccc4nncn4n3)CC2)ccn1,-33.7%
20,CC(c1ccccn1)N(C)Cc1cccc(C(=O)Nc2nccn2C)c1 (stereo not given),9.57%
21,COCCNC(=O)Cn1cc(NC(=O)c2cccc(Cl)c2Cl)cn1,-3.83%
22,COCCC(=O)N1C[C@H]2CN(Cc3cccc(C)n3)C(=O)[C@H]2C1,26.6%
23,O=C(Nc1cccc(CN2CCOC2=O)c1)N1CCCC1,53.8%
24,CCc1c(C(=O)NCC2CCS(=O)(=O)C2)cnn1-c1ccccc1 (stereo not given),4.71%
25,O=C(NCc1ccccc1OCC1CC1)C1CCOC1 (stereo not given),56.5%
26,CN(Cc1cccnc1)C1CC2(CCN(C(=O)c3ccnnc3)CC2)C1,53.9%
27,COCCC1(CO)CCCN(C(=O)c2cc(=O)[nH]c(=O)[nH]2)C1 (stereo not given),0.33%

row,SMILES,INHIBITION
1,CC(OCC1CC1)C(=O)N1CCCN(Cc2cnn(C)c2)CC1 (stereo not given),60.5%
2,Cc1nc(CNC(=O)Nc2cc(F)ccc2OC(F)F)no1,5.91%
3,O=C(NC[C@H]1OC[C@@H]2CCN(C3CCOCC3)C[C@@H]21)c1ccncc1,36.2%
4,COCC(=O)N1CCCC(c2noc3nc(C)cc(C(F)(F)F)c23)C1 (stereo not given),24.4%
5,CN(C)C(=O)CNC(=O)Nc1cccc(Cl)c1SC(F)F,23.2%
6,CCn1nnc2c1C(COCC(=O)N(C)C)CN(Cc1ccoc1)C2 (stereo not given),53.4%
7,Cc1nc(CN2CCN(c3ccc(SC(C)C)nn3)CC2)cs1,-4.13%
8,Cn1cc(C(=O)N[C@@H]2CN(Cc3ccoc3)[C@@H]3CCCO[C@@H]32)cn1,35.8%
9,Nc1ncnc2nc(C3CCN(C(=O)Cc4ccccc4)C3)ccc12 (stereo not given),6.3535%
10,CCCn1nc2c(cc1=O)CN(Cc1c(C)noc1C)CC2,2.69%
11,O=C(NCCn1ccnc1)N1CCN(Cc2cccnc2)CC1,-33.7%
12,C[C@@H](N)C(=O)N1CC2(CCNCC2)c2cc(Cl)ccc21,33.4%
13,Cc1csc(NC(=O)C(C)Oc2ccc3c(c2)OCO3)n1 (stereo not given),16.2%
14,Cc1c(CS(C)(=O)=O)cccc1NC(=O)CC1CCCC1,-15.9%
15,Cc1ccsc1CN(CCCN(C)C)Cc1ccccn1,2.6%
16,Cc1nccc(N[C@H]2CN(C(=O)CCN3CCCC3=O)C[C@@H]2C(C)C)n1,55%
17,Cc1cccc(C(=O)N2CC[C@@H]3[C@H]2CCC(=O)N3c2ccccc2)n1,65.7%
18,O=C(NCCOc1ncc(Cl)cc1Cl)c1ccncc1,39.5%
19,CC1(C)Cc2nc(C(C)(C)C)ncc2C(NC(=O)C2(N)CC2)C1 (stereo not given),-10.9%
20,CCc1ccc(CN2CCc3ncnc(N4CCOCC4)c3CC2)o1,12.7%
21,O=C(c1ccc(O)cn1)N1CCOC(c2ccc(Cl)c(Cl)c2)C1 (stereo not given),-19.2%
22,COc1nc2ccccc2cc1C1CC(=O)Nc2n[nH]c(C3CCC3)c21 (stereo not given),-1.7%
23,c1nc2c(c(-c3ccsc3)n1)CCN(Cc1ccoc1)CC2,20.1%
24,CNC(=O)c1ccc(Cn2ccnc2S(C)(=O)=O)cc1,20.5%
25,Cc1oncc1C(=O)N1CC[C@H]2[C@@H]1CCC(=O)N2c1cccnc1,18.3%
26,Cn1nc(C2CC2)cc1C(=O)N1CCC(c2nnsc2S(C)(=O)=O)CC1,18.14%
27,Cc1ccc(C(=O)N2C[C@H]3CCCC(OCc4cccnc4)[C@H]3C2)cn1 (stereo not given in full),27.6%

row,SMILES,INHIBITION
1,Cc1ccc(CNC(=O)c2ccc(F)cc2)o1,0.868%
2,Cc1cc(CNCC2(O)CCOCC2)ccc1F,76.8%
3,CN(C)C1CCCN(C(=O)c2ccc3sc4c(c3c2)CCNC4=O)CC1 (stereo not given),60.3%
4,O=C(C1CCOCC1)N1CCO[C@H]2[C@@H](OCC3CC3)CC[C@@H]21,-19.8%
5,CCN1CCN(c2ncc(-c3cc(C)no3)c(-c3ccco3)n2)CC1,11.5%
6,Cc1ccnn1CCNC(=O)c1cnc(N(C)C)nc1,-43.452%
7,O=C(C1CCCC1)N1CCC(c2n[nH]c3nccnc23)CC1,51.5%
8,CSC1(CNC(=O)N(C)Cc2ccc(C)s2)CCOCC1,57.3%
9,O=C(c1ccc(F)cc1)N1C[C@@H]2CCN(c3cccnc3)C[C@@H]2C1,43.9%
10,O=C(Cc1ccc2c(c1)CCCC2)NCCc1ccccn1,70.7%
11,Cn1ccnc1CN1CCCN(C(=O)c2ccc3cc[nH]c3c2)CC1,55.2%
12,CC(c1cccc(-c2ncccc2C#N)c1)N(C)C (stereo not given),19.3%
13,Cc1ccc(CS(=O)(=O)N2Cc3c(CN(C)C)nn(C)c3C2)cc1,8.6%
14,CC(=O)N1CCCC(c2nccnc2-c2ccc(CO)cc2)C1 (stereo not given),20.2%
15,O=C1CN(C(=O)C2CN(c3cccc(Cl)c3)CCO2)CCN1 (stereo not given),3.46%
16,CC(C)c1nc2c(n1C)CCN(CCCOc1ccc(C#N)cc1)C2,-2.53%
17,COc1cc(Cl)cc(CN2CCCC(N3CCOCC3)C2)c1OC (stereo not given),15.7%
18,COc1ccc(CC(C)(O)CNC(=O)Cc2cccs2)cc1 (stereo not given),40.7%
19,CCc1nc(CN2CCCN(c3cnc4ccccc4n3)CC2)no1,40.5%
20,CS(=O)(=O)NC(=O)c1ccn(-c2ccc(Cl)c(Cl)c2)n1,-43.9%
21,CCC1=NN2C(=N)/C(=C/c3cccc(Cl)c3)C(=O)N=C2S1,37.7%
22,CN(Cc1ccc(Br)c2cccnc12)S(C)(=O)=O,-17.85%
23,Cc1occc1C(=O)Nc1cnn(CCN2CCOCC2)c1,-16.565%
24,CCCN(C)CCC(=O)N1CCCC1Cn1cccn1 (stereo not given),-15.5%
25,Cc1nc(CN2CCN(C(=O)C(c3ccccc3C)N(C)C)CC2)no1 (stereo not given),6.66%
26,COCCN1CCC(CN(Cc2ccncc2)C2CCC2)CC1,43.7%
27,CCc1cnc(CN2CCC(N(Cc3noc(CC)n3)C(C)=O)C2)o1 (stereo not given),-15.5%

row,SMILES,INHIBITION
1,CCCc1nnc(NCCCn2nc(C)c(Cl)c2C)o1,16.1%
2,COc1cccc(C(=O)N2CCc3c(nc(N)[nH]c3=O)C2)c1C,21.8%
3,Cc1cccc(OC2CN(C(=O)C3CC(=O)N(C4CC4)C3)C2)c1 (stereo not given),31.4%
4,CCc1[nH]ncc1C(=O)N1CCCC(n2ccnc2C)C1 (stereo not given),7.12%
5,OCC1CCN(C[C@@H]2CN(C3Cc4ccccc4C3)C[C@@H]2CO)CC1,48.5%
6,Cc1nc2[nH]cnc(NCCCN3CCOCC3)c-2n1,5.03%
7,COc1ccc(CN2CC[C@H](O)[C@@H]2Cc2cnn(C)c2)cc1,47.4%
8,Cc1[nH]ccc1C(=O)N1CCN(C)C2(CCC(=O)N(C)CC2)C1 (stereo not given),-2.39%
9,Cc1cc(Br)c(O)c(-c2nc(N3CCCCC3)sc2C)c1,64.9%
10,N#Cc1cccnc1N1CCC(OCc2ccccc2)CC1,18.9%
11,CCc1nccn1-c1nccnc1C1CCN(C(=O)COC)CC1,67.7%
12,COc1ccccc1CNC(C)c1ccc2[nH]c(=O)[nH]c2c1 (stereo not given),7.12%
13,COc1c(CNCc2ccnc(N3CCCC3)c2)c(C)nn1C,-8.3%
14,Cc1cccc2[nH]c(C3CCCN(Cc4ccccc4C(=O)O)C3)nc12 (stereo not given),37.6%
15,COc1ncc(CN2CC[C@@](C)(O)[C@H](Oc3cccc(F)c3)C2)cn1,37.9%
16,CCCc1nnsc1C(=O)N1CCN(CC(C)O)CC1 (stereo not given),51.7%
17,c1cc(-c2nnn3c2COC(CNCC2CCOCC2)C3)ccn1 (stereo not given),28.2%
18,Cc1cccc(C(=O)NCc2ccc(CS(N)(=O)=O)cc2)n1,-33.9%
19,CN(C)c1ncc(CN2CCOC(C(=O)Nc3ccccc3)C2)cn1 (stereo not given),23.9%
20,O=S(=O)(c1ccccc1)N1CCN(Cc2ccc(F)cc2Br)CC1,33.1%
21,CCOc1cccc(CNC(C)c2ccc(-n3ccnc3)cc2)c1O (stereo not given),47.1%
22,CC1CCCN(c2ccc(C(N)=O)cc2NC(=O)CC2=CCNCC2)C1 (stereo not given),56.3%
23,CN(C)c1cc(C(=O)N2CCCC2c2cnn(C)c2)ccn1 (stereo not given),22.3%
24,O=C(NCc1cn2c(n1)CN(Cc1cccnc1)CC2)C1CCC1,26.3%
